Bioassay records: PubChem BioAssay, National Center for Advancing Translational Sciences (NCATS)
KB-3-1 tox = qHTS assay for MDR1-selective chemotherapeutics: Primary screen using the parental adenocarcinoma cell KB-3-1; KB-3-1 viability, CellTiter-Glo ATP luminescence, 72 h; Potency, µM (doses to about 46.1 µM), usual class: cytotoxic; 1.4% of 400,000 active; AID 1347075, 2019; further: nearly all actives have a fitted effect of over 60% in size
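Luminescent ATP read-out (CellTiter-Glo) measures survival of drug-naive KB-3-1 cells after 72 h compound exposure at 37 °C. Titration series was screened from lowest to highest concentration, with DMSO vehicle plates as background controls.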
HT1080 IDH1KD tx = qHTS for induction of synthetic lethality in tumor cells producing 2HG: qHTS for the HT-1080-IDH1KD cell line. HT-1080 IDH1 knockdown viability, ATP luminescence, 48 h. Potency, µM (series often up to 46.1 µM), for the others: at the highest dose activity, negative = toxicity, usual class: cytotoxic. 2% of 360,000 active. AID 686971, 2013;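 further: 0% = DMSO wells and -100% = cell-free medium wells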
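Using the IDH1-knockdown HT-1080 line run in the same batch and compound series as the NT line, viability after 48 h at 37 °C was determined by CellTiter-Glo luminescence and expressed as % activity.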
HT1080-NT tox = qHTS for induction of synthetic lethality in tumor cells producing 2HG: qHTS for the HT-1080-NT fibrosarcoma cell line; 1.6% of 360,000 active; Potency, µM (series often up to 46.1 µM), for the others: at the top dose activity, negative = less viability, usual class: cytotoxic; AID 686970, 2013; HT-1080-NT fibrosarcoma viability, CellTiter-Glo ATP luminescence, 48 h;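 further: NT is the 2HG producing partner of a matched IDH1 knockdown line; 0% = DMSO-treated cells and -100% = media-only wells without cells; nearly all actives have a fitted effect of over 55% in size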
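HT-1080-NT; 750 cells/well; 5% FBS RPMI; 48 h compound, 37 degrees C; CellTiter-Glo luminescence; curve fitting and curve-class assignment.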
KB-V1 cytotox = qHTS assay for MDR1-selective chemotherapeutics: Primary screen using the drug-selected MDR subline cells KB-V1; KB-V1 MDR cells viability, CellTiter-Glo, 72 h; Potency, µM (series often up to 46.1 µM), actives largely listed as cytotoxic; 3.4% of 400,000 active; further: nearly all actives have a fitted effect of over 60% in size
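Cytotoxicity via CellTiter-Glo luminescence after 72 h compound exposure at 37 degrees C. Cells: drug-selected KB-V1 line, DMEM phenol-red free plus 10% FBS. Compounds tested at multiple concentrations; normalized data fitted to concentration-effect curves.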
Active calls of the source: *. Compounds with a hit are over-represented: about 5.7% of the library has one in this group of screens. The call rests on the fitted dose curve; in most records, active means well fitted curve in the direction sought with a large enough effect; inconclusive means small, poorly fitted or top-dose-only effect, or another doubt; inactive means no such curve, though single readings can be large; an effect the other way counts as inactive or inconclusive. Unless noted, on the % scale 0 is the no-effect control and ±100 the full control effect; potency means the concentration at half of the fitted maximal effect.

What do the screens show for `NC(N)=NN=C(c1ccc(F)cc1)c1ccc(C(F)(F)F)cc1`?
KB-3-1 tox: 3.66µM*; HT1080 IDH1KD tx: 7.31µM*; HT1080-NT tox: 2.91µM*; KB-V1 cytotox: inconclusive

How did Cc1ccccc1Cn1nnc(C(=O)Nc2cccc(C)c2C)c1N do in these assays?
KB-3-1 tox: inconclusive; HT1080 IDH1KD tx: -3.2%; HT1080-NT tox: -9.6%; KB-V1 cytotox: 13µM*

Results for CCc1ccc(NC2=CC(=O)C(=O)c3ccccc32)cc1 ?
KB-3-1 tox: 18.4µM*; HT1080 IDH1KD tx: -3.0%; HT1080-NT tox: -2.8%; KB-V1 cytotox: 16.4µM*

Results for Cc1nnc(SCC(=O)Nc2ccc(Br)cc2)[nH]c1=O ?
KB-3-1 tox: inactive; KB-V1 cytotox: inactive

How did CN1CCN(S(=O)(=O)c2ccc(-c3ccc(Cl)cc3)cc2)CC1 do in these assays?
KB-3-1 tox: inactive; HT1080 IDH1KD tx: 9.1%; HT1080-NT tox: 12.4%; KB-V1 cytotox: 13µM*

How did COc1cccc(/C=N/NC(=O)COc2cccc3cccnc23)c1O do in these assays?
KB-3-1 tox: inconclusive; HT1080 IDH1KD tx: 18.4µM*; HT1080-NT tox: -21.4%; KB-V1 cytotox: inactive

How did C=CCOc1c(Cl)cc(C(=S)N2CCCC2)cc1OCC do in these assays?
KB-3-1 tox: 6.51µM*; HT1080 IDH1KD tx: 9.2µM*; HT1080-NT tox: inconclusive; KB-V1 cytotox: 9.2µM*

How did CC(C(Sc1ccccc1N)c1ccccc1)[N+](=O)[O-] (stereo unspecified) do in these assays?
KB-3-1 tox: 11.6µM*; HT1080 IDH1KD tx: inconclusive; HT1080-NT tox: inconclusive; KB-V1 cytotox: inactive

What do the screens show for `CCOC(=O)c1ccccc1OCc1cc(C2Nc3ccccc3C(=O)N2c2cccc3ccccc23)ccc1OC` (stereo unspecified)?
KB-3-1 tox: inconclusive; KB-V1 cytotox: inactive

How did COc1ccc(CCNC(=O)CSc2nnc(-c3cccc(C)c3)o2)cc1OC do in these assays?
KB-3-1 tox: inactive; HT1080 IDH1KD tx: -0.5%; HT1080-NT tox: 2.5%; KB-V1 cytotox: inconclusive

What do the screens show for `O=C(NCc1ccccc1)NC1COc2ccccc2C1` (stereo unspecified)?
KB-3-1 tox: inactive; KB-V1 cytotox: inactive

Results for Cc1ccc(Nc2nc(CSc3nnc(-c4ccccc4)n3C)cs2)cc1 ?
KB-3-1 tox: inconclusive; HT1080 IDH1KD tx: -2.0%; HT1080-NT tox: -0.1%; KB-V1 cytotox: inactive

How did CC(=O)N1Cc2cc(C(=O)NCC(F)(F)F)nc(-c3cccc(-c4cccnc4)c3)c2[C@H]1CCO do in these assays?
KB-3-1 tox: inactive; HT1080 IDH1KD tx: 15.9%; HT1080-NT tox: -3.5%; KB-V1 cytotox: inactive

What do the screens show for `CCC(Sc1nc2cc(OC)c(OC)cc2c(=O)n1Cc1ccc(OC)cc1)C(=O)NCCOC` (stereo unspecified)?
KB-3-1 tox: inactive; HT1080 IDH1KD tx: 0.3%; HT1080-NT tox: 6.3%; KB-V1 cytotox: inactive

What do the screens show for `Cc1cccc(C2(c3cccc(C)c3)CC2C(=O)Nc2ccc([N+](=O)[O-])cc2O)c1` (stereo unspecified)?
KB-3-1 tox: 20.6µM*; HT1080 IDH1KD tx: inconclusive; HT1080-NT tox: inconclusive; KB-V1 cytotox: 4.61µM*

How did COc1ccc(-c2ccc3oc(-c4ccc(OC)cc4)c(-c4ccc(OC)cc4)c3c2)cc1 do in these assays?
KB-3-1 tox: inactive; HT1080 IDH1KD tx: 22.6%; HT1080-NT tox: 11.0%; KB-V1 cytotox: inactive

How did Cc1ccc(Nc2cccccc2=O)cc1 do in these assays?
KB-3-1 tox: inactive; HT1080 IDH1KD tx: 29.1µM*; HT1080-NT tox: -3.9%; KB-V1 cytotox: inactive

Results for COc1ccc2nc(NC(=O)c3ccoc3C)sc2c1 ?
KB-3-1 tox: inactive; HT1080 IDH1KD tx: 11.2µM*; HT1080-NT tox: 10µM*; KB-V1 cytotox: 7.31µM*

How did CCc1ccc(NC(=O)CSc2nc3ccccc3c(=O)n2CCCC(=O)N2CCCC2)cc1 do in these assays?
KB-3-1 tox: inconclusive; HT1080 IDH1KD tx: -18.5%; HT1080-NT tox: -17.2%; KB-V1 cytotox: 2.91µM*

Results for Cc1ccc2nc(-c3ccc(SCC(=O)Nc4nnc(C)s4)nc3)[nH]c2c1 ?
KB-3-1 tox: inactive; HT1080 IDH1KD tx: 9.2µM*; HT1080-NT tox: 20.6µM*; KB-V1 cytotox: inactive
